# The full list was thinned out, with hits kept by preference.
# TbREL1 primary – TbREL1 inhibition, primary screen. P86926. TbREL1 RNA ligation, FRET fluorescence. inhibition, % at 9.66 µM. hit rate 0.49% among 89,000. AID 1117264;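 active means inhibition above the mean inhibition across all screened compounds plus 3 SD, cut at about 11% in these data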;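 further: 0% = plate median of test wells and 100% = NSC42067 control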
# Target sequence (P86926 whole entry, looked up): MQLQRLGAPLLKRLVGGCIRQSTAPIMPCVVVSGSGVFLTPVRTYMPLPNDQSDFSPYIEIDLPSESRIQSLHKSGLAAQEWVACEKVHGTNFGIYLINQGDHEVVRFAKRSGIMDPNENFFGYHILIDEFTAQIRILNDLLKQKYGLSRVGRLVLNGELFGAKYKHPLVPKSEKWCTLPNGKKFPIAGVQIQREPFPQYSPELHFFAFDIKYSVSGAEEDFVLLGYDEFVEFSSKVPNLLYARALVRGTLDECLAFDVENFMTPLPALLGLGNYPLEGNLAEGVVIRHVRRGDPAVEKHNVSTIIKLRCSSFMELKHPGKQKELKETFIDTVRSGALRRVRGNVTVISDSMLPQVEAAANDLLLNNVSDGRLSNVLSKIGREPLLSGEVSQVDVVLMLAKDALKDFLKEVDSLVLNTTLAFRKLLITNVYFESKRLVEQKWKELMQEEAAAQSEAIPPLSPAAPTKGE
# TbREL1 confirm – TbREL1 inhibition, confirmation. inhibition, % at 9.66 µM. shares compounds with TbREL1 primary. hit rate 37% among 390. AID 1117282. TbREL1 RNA ligation, FRET fluorescence;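 active means mean inhibition across replicates above a set limit taken from the earlier primary screen, cut at about 11% in these data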;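 further: 0% = REL1 with substrate and DMSO and 100% = REL1 plus control inhibitor NSC42067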
# Starred values were filed as active, the others as inactive.
SMILES,TbREL1 primary,others
O=S(=O)(CC1NCCc2ccccc21)NCCc1ccccc1 (configuration not stated),0.9,
CC(C)C[C@H](NC1(C(=O)NCCc2c[nH]c3ccccc23)CCN(C)CC1)C(=O)NCCCc1ccccc1,1.8,
O=C(Cc1cn(Cc2ccccc2)c2ccccc12)Nc1ccc(Nc2cccnc2)c(Br)c1,-0.5,
N#Cc1ccc(NC(=O)OC2CC3CC2[C@H]2CCCCN2C3)cc1 (some centres not stated),-0.1,
CN(C)CCCn1c(SCC(=O)Nc2nccs2)nnc1-c1ccncc1,0.9,
COc1cccc(=O)c2c(C)n(-c3ccc(C(=O)O)cc3)c(C)c12,23.0*,TbREL1 confirm=11.6*
COc1cc(C(=O)N2CCN(c3cccc(C)c3C)CC2)ccc1OCC(=O)N1CCOCC1,12.6*,TbREL1 confirm=0.3
O=C(c1ccc(-c2ccc([N+](=O)[O-])cc2)o1)N1CCCCCCC1,-2.1,
O=C(CSc1nc2ccccc2[nH]1)NN=Cc1ccccc1C(=O)O,4.7,
Nc1ccc(Br)c[n+]1Cc1cccc2cccnc12,12.4*,TbREL1 confirm=8.3
CCOc1nc2cccc(C(=O)O)c2n1Cc1ccc(-c2ccccc2-c2nn[nH]n2)cc1,1.9,
CC(=O)Oc1cc(C(=O)OCC(=O)NC23CC4CC(CC(C4)C2)C3)cc(OC(C)=O)c1OC(C)=O,12.3*,
CCOC(=O)C1CCN(C(=O)CN(c2cc(Cl)ccc2OC)S(=O)(=O)c2ccccc2)CC1,0.5,
Nc1ccc2cc3ccc(N)cc3nc2c1,30.6*,TbREL1 confirm=-37.9
O=S(=O)(c1ccccc1)N1CCN(S(=O)(=O)c2ccc3c(c2)OCCO3)CC1,-4.8,
CC1(C(=O)Nc2cccc(OC(F)(F)F)c2)Cc2c(-c3ccc(C(N)=O)cc3)ccnc2O1 (configuration not stated),-0.1,
COc1ccc(C(=O)OCC(=O)NC23CC4CC(CC(C4)C2)C3)c(OC)c1OC,3.6,
COc1cc(C(=O)N2CCN(S(=O)(=O)c3cc(C)ccc3C)CC2)ccc1OCC(=O)N1CCOCC1,6.6,
CCc1nc2ccc(C(=O)NCCN3CCNC3=O)cn2c1N(C)Cc1ccc(OC)cc1,0.3,
COc1ccc2c(c1)Sc1ccc(Cl)cc1N2,7.1,
O=C(O)c1ccc(N2C(=O)CSC2=S)cc1,3.0,
COCCN=C1N[C@@H](c2cccc(C(F)(F)F)c2)C(C(=O)OC)=C(C)N1Cc1ccccc1,14.2*,TbREL1 confirm=17.8*
Nc1[nH]c(C(=O)c2ccccc2)c(-c2ccccn2)c1C(=O)c1c[nH]c2ccc(Br)cc12,5.2,
CCOc1ccccc1CNCc1ccc(C(=O)O)cc1,1.2,
CCCCC[C@H](C)N1C[C@H](COCc2ccccc2)Oc2cc(N3CC[C@H](N(C)C)C3)ccc2S1(=O)=O,2.4,
SMILES,TbREL1 primary,others
COc1ccc(-n2nnc3c(=O)n(CC(=O)N4CCCC4)cnc32)cc1,2.5,
O=C(O)c1ccc(CN2C(=O)CSC2=S)cc1,7.4,
COC(=O)C1=C(C)N(C)C(=NCc2ccccc2C(F)(F)F)NC1c1ccc(F)cc1 (configuration not stated),10.9,
O=C1CC(N2CCCC2)=NC(=O)N1c1ccc(Br)cc1,-2.3,
O=C(Nc1cccc(F)c1)c1ccc(S(=O)(=O)N2CCOCC2)cc1,-1.9,
COC(=O)[C@]12C[C@H](CC(=O)NCC3CCCCC3)C(=O)N(Cc3ccc4c(c3)OCO4)C1=C[C@H](C(C)C)O[C@@H]2C1CC1,1.7,
O=C(Cc1csc(N2CCOCC2)n1)N/N=C/c1ccc(O)c(O)c1O,12.1*,TbREL1 confirm=35.4*
Cc1cc(C(=O)N/N=C/c2ccc(O)c(O)c2O)c(C)n1-c1ccccc1,0.9,
Cc1cc(C)c[n+](CC(=O)c2ccccc2)c1,0.6,
CCCCOCCCNC(=O)C[C@@H]1C[C@@]2(C(=O)OC)CCCCC=C2N(Cc2ccc(Cl)cc2Cl)C1=O,-3.8,
Cc1cc(C)n2c(Nc3ccc4c(c3)OCCO4)c(CC(C)C)nc2n1,-4.5,
O=C(NCCCc1ccccc1)[C@H](CO)NC1(C(=O)NCCc2c[nH]c3ccccc23)CCCCC1,-2.5,
CC(CNC(=O)[C@H]1O[C@@H](n2cnc3c(=O)[nH]c(N)nc32)[C@H](O)[C@@H]1O)c1ccccc1 (some centres not stated),-0.5,
O=C(COC(=O)Cc1ccc(Br)cc1)NC1CC1,-1.3,
O=C1CCC[C@H]2C[C@H](NCc3ccc(F)cc3)CC[C@]23CCCN13,0.1,
COC(=O)c1ccc[n+](CC(=O)c2ccc(Br)cc2)c1,11.3*,TbREL1 confirm=0.3
Clc1ccc(-c2nnc(SCc3cccc4ccccc34)n2Cc2ccco2)cc1,8.8,
COC(=O)C1=C(C)N(Cc2ccccc2C(F)(F)F)C(=NCc2ccc3c(c2)OCO3)NC1c1cccc(Cl)c1 (configuration not stated),14.1*,TbREL1 confirm=13.7*
CCn1c(COc2cc(C)ccc2C(C)C)nnc1SCC(=O)Nc1nccs1,12.2*,TbREL1 confirm=6.6
O=C(Nc1ccon1)c1ccc(S(=O)(=O)N2CCOCC2)cc1,12.6*,TbREL1 confirm=4.8
O=C(C[n+]1ccc2ccccc2c1)c1ccccc1,1.1,
Cc1onc(-c2ccccc2Cl)c1C(=O)N1CCCCC1,-6.0,
COc1ccc(NC(=O)CSc2nc(C)cc(=O)[nH]2)cc1OC,-0.1,
Cc1cc(NS(=O)(=O)c2ccc3c(c2)CCC(=O)N3)ccc1Cl,0.7,
CCOC(=O)[C@@]12CCC3=C1N(CCC3)C(=O)[C@H](CC(=O)NCCCN1CCCC1=O)C2,-2.1,
SMILES,TbREL1 primary,others
COc1cc(C(=O)N2CCN(c3ccccc3O)CC2)ccc1OCC(=O)N1CCOCC1,2.3,
CC(NCC(O)COc1ccc2ccccc2c1)c1ccccc1 (configuration not stated),13.8*,TbREL1 confirm=14.5*
COC(=O)N/N=C(\C)c1ccc(OC(F)F)cc1,3.6,
O=C(Nc1ccc(C(F)(F)F)cc1)OC1CC2CC1[C@H]1CCCCN1[C@H]2Cc1ccccc1 (some centres not stated),4.8,
Cc1ccccc1NCC(=O)N/N=C/c1ccc[nH]1,2.0,
CCOC(=O)c1cc2c(C)n(-c3ccc(N(C)C)cc3)c(C)c2cc(C(=O)OCC)c1=O,-0.8,
COc1cccc(Cn2cc(COC(=O)N(C)Cc3ccccc3)nn2)c1,0.1,
Cc1[nH]nc2c1C(c1ccc(F)cc1)N(Cc1ccccc1)C2=O (configuration not stated),0.4,
CN(C)S(=O)(=O)c1cccc(C(=O)N/N=C\c2ccccc2[N+](=O)[O-])c1,-3.2,
CCCNC(=O)C(=O)NCCC1=CCCCC1,1.3,
COC(=O)CN(c1cc(Cl)ccc1OC)S(=O)(=O)c1ccc(C)cc1,3.5,
O=C(N/N=C/c1ccc(OC(=O)c2cccc(Br)c2)cc1)c1cccnc1,0.3,
O=C(O)CCCNC(=O)Cc1ccccc1,16.9*,TbREL1 confirm=-0.5
O=C(CN1CCC(NC(=O)NC2CCCC2)CC1)Nc1ccc2c(c1)OCCO2,0.6,
COC(=O)C1=C(C)N(Cc2ccc(Cl)cc2)C(=S)NC1c1ccc(Cl)cc1 (configuration not stated),-3.8,
COC(=O)C1=C(C)N(Cc2ccccc2)C(=S)NC1c1cccc(OC)c1 (configuration not stated),-5.1,
Cc1cc(NS(=O)(=O)c2ccc(NC(=O)CSc3nnc(-c4ccc(Cl)cc4)n3Cc3ccco3)cc2)nc(C)n1,-1.9,
Cc1nc(C)n(CC(O)COc2ccc3ccccc3c2)n1 (configuration not stated),-2.6,

# Bioassay records: PubChem, The Scripps Research Institute Molecular Screening Center
